These results are taken from PubChem BioAssay (EPA / NIEHS).

Inconclusive results are not listed. Calls of active or inactive are those of the source. How the source made its calls: active means hit-call score of the fitted dose curve at least 0.9, where 1 is the maximum; inconclusive means response in the unintended direction; inactive means score below 0.9.

Assay [1] can be described thus: Tanguay_ZF_120hpf_ActivityScore_legacy: (Legacy) Oregon State University Tanguay Lab 120 Hour Post-fertilization zebrafish Assay Score for Activity (AID 2283742).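 On AC50: dechorionated Tropical 5D wild-type zebrafish embryos held singly per well.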 The method in brief:
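Dechorionated 5D embryos, one per well, static exposure 6–120 hpf, 28C, sealed and dark; final DMSO 0.64% (vol/vol). Brightfield binary scoring of mortality plus 18 endpoints; gain-of-signal fit versus DMSO baseline.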

The nature of assay [2]: ACEA_AR_agonist_AUC_viability: ACEA Biosciences xCELLigence Real-Time Cell Analysis on Androgen Receptor Agonism for Viability (AID 2283775).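 On AC50: viability read 80 hours after compound addition.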 Put shortly: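 Viability endpoint from xCELLigence impedance in 22Rv1 prostate cells at 80 h. Eight-point series, 100 uM maximum final.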
Assay [3] can be described thus: ACEA_AR_antagonist_AUC_viability: ACEA Biosciences xCELLigence Real-Time Cell Analysis on Androgen Receptor Antagonism for Viability (AID 2283776).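 Further: 22Rv1 human prostate cancer cells growing on impedance electrode plates; area under impedance growth curve at 80 h after dosing as viability; hits lower the growth signal relative to DMSO meaning cytotoxicity.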 The method in brief: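 22Rv1 prostate cells, continuous dosing up to 100 uM final (0.5% DMSO max), duplicate plates. Growth measured by impedance; AUC at 80 h, loss of signal vs DMSO.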
Assay [4] deals with Luciferin 4-monooxygenase (Photinus pyralis) (UniProt P08659). As to the kind of experiment: CCTE_Simmons_QuantiLum_inhib_2: CCTE's Firefly Luciferase Inhibition Assay, Simmons Lab (AID 2283767). The method in brief:
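Eight-point titrations of each chemical, 5 nM–87.5 uM final in 0.5% DMSO, were run in three biological replicates against recombinant luciferase for 30 min at 37C. Bioluminescence signal loss, read on reagent injection, gave the inhibition endpoint.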

Luciferin 4-monooxygenase (Photinus pyralis), sequence (P08659 whole entry, looked up): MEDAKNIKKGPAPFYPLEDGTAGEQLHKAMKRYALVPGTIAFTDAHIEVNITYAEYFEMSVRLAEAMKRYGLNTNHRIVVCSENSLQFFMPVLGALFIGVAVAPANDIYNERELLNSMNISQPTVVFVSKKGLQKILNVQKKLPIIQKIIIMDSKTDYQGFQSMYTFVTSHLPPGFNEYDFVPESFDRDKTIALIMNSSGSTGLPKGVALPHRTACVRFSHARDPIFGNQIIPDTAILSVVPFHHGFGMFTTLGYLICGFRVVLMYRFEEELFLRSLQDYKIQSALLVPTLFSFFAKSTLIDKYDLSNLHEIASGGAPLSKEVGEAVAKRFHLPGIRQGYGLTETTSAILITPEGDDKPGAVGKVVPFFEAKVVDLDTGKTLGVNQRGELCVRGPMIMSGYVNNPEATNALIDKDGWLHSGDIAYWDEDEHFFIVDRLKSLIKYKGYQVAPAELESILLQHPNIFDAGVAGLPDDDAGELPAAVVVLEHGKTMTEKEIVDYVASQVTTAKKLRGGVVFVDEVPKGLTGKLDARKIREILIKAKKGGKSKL

Regarding `C=CCCCCCCCCCCCC`, the result in assay [1], in assay [2] and in assay [3] was inactive.

Take `CCC(C)N(C)C(=O)c1cc2ccccc2c(-c2ccccc2Cl)n1` (configuration not stated): the outcome in assay [1] was inactive. For the same molecule, the AC50 (commonly the midpoint of the concentration-response curve, whichever way the signal moves) in assay [2] was 45.7 µM (active); in assay [3] it was 40.9 µM (active).

With `O=C(O)c1cccnc1`, the outcome in assay [1], in assay [2] and in assay [3] was inactive.

For the molecule `CCCCCCCC(=O)OC`, the result in assay [1] and in assay [3] was inactive. Moreover, the AC50 in assay [2] is 13.9 µM (active).

In the case of `CCCCCCCCCC[N+](C)(C)[O-]`, the result in assay [1], in assay [2] and in assay [3] was inactive.

As for `CCCC[C@H]1CN(CC2CCOCC2)C(=O)OC12CCN(C1(C)CCN(C(=O)c3c(C)ncnc3C)CC1)CC2`, the molecule was called inactive in assay [1], in assay [2] and in assay [3].

Turning to `COC(=O)CCC(=O)OC`, the result in assay [1], in assay [2] and in assay [3] was inactive.

As for `CC(C)(O)c1ccc(CNC(=O)c2cccnc2Oc2ccc(F)cc2)cc1`, the molecule was called inactive in assay [1], in assay [2] and in assay [3].

Consider `O=C(O)CN(CC(=O)O)CC(=O)O`, for which the molecule was called inactive in assay [1], in assay [2] and in assay [3].

As to `CC(N)=O`, the result in assay [1], in assay [2] and in assay [3] was inactive.

As to `C#CC(O)C(CC)CCCC` (configuration not stated), the result in assay [1], in assay [2] and in assay [3] was inactive.

`NC=O`: the call in assay [1], in assay [2] and in assay [3] was inactive.

Consider `O=C(N[C@@H](c1ccccc1)[C@@H]1CCCCN1)c1cccc(C(F)(F)F)c1Cl`, for which the values for the AC50 in assay [1], in assay [2] and in assay [3] were 53.2 µM (active), 55.8 µM (active) and 39.5 µM (active), respectively.

As for `CCCCCCC(C=O)=Cc1ccccc1`, in assay [1], the result was inactive. The AC50 in assay [2] was 76.7 µM (active); in assay [3] it was 78.5 µM (active).

On to `CC1(C)C(=O)NC(=O)N1CO`, for which the molecule was called inactive in assay [1], in assay [2] and in assay [3].

Take `CCCCc1nc2cccnc2n1Cc1ccc(-c2ccccc2-c2nnn[nH]2)cc1`: the molecule was classed as inactive in assay [1]. For the same molecule, the AC50 in assay [2] and in assay [3] was 50 µM (active) throughout.

As for `CN(C)C(=O)NC1(c2ccccc2)CCN(CCC[C@]2(c3ccc(Cl)c(Cl)c3)CCCN(C(=O)c3ccccc3)C2)CC1`, in assay [1], the molecule was called inactive. In addition, the AC50 in assay [2] was 16.2 µM (active); in assay [3], 16.7 µM (active).

Regarding `CCc1nc(N)nc(N)c1-c1ccc(Cl)cc1`, the molecule was called inactive in assay [1]. Moreover, the AC50 in assay [2] and in assay [3] was 50 µM (active) each time.

In the case of `CC(=O)S[C@H](C(=O)N[C@H]1Cc2ccccc2[C@H]2CCC[C@@H](C(=O)O)N2C1=O)C(C)C`, the outcome in assay [1], in assay [2] and in assay [3] was inactive.

For the molecule `CCc1cc(C2=C(C(=O)O)N(c3ccccc3C(F)(F)F)S(=O)(=O)c3ccccc32)cc2c1OCO2`, the molecule was classed as inactive in assay [1] and in assay [2]. Also, in assay [3], the AC50 was 25 µM (active).

In the case of `O=C(O)CC(O)(CC(=O)O)C(=O)O`, the molecule was called inactive in assay [1], in assay [2] and in assay [3].

In the case of `CC(=O)CC(c1ccccc1)c1c(O)c2ccccc2oc1=O` (configuration not stated), the outcome in assay [1], in assay [2] and in assay [3] was inactive.

As for `CO[C@@H]1COCC[C@@H]1N[C@@H]1CC[C@@](C(=O)N2CCc3ncc(C(F)(F)F)cc3C2)(C(C)C)C1`, the result in assay [1], in assay [2] and in assay [3] was inactive.

Turning to `Cc1cn([C@H]2C=C[C@@H](CO)O2)c(=O)[nH]c1=O`, the molecule was classed as inactive in assay [1] and in assay [2]. Also, the AC50 in assay [3] is 19.7 µM (active).

As for `Cn1cnc2c1c(=O)[nH]c(=O)n2C`, the molecule was classed as inactive in assay [1], in assay [2] and in assay [3].

Regarding `CC(=O)O`, the call in assay [1], in assay [2] and in assay [3] was inactive.

Consider `CC(C)OC(=O)C(C)(C)Oc1ccc(C(=O)c2ccc(Cl)cc2)cc1`, for which the molecule was called inactive in assay [1]. In addition, the AC50 was 35.4 µM (active) in assay [2] and 41.2 µM (active) in assay [3].

As to `COc1ccc(C(=O)Nc2nc3ccccc3c(NCc3ccccc3)c2C#N)cc1`, in assay [1], the outcome was inactive. For the same molecule, the AC50 in assay [2] was 24 µM (active); in assay [3] it was 23.5 µM (active).

Regarding `CC(C)c1cccc(C(C)C)c1NC(=O)NS(=O)(=O)c1cc(C(C)(C)O)co1`, in assay [1], the outcome was inactive. The AC50 in assay [2] is 28.2 µM (active); in assay [3], 19 µM (active).

Turning to `CC(C)c1cccc(C(C)C)c1`, the result in assay [1] and in assay [3] was inactive.

Take `CN(C)CCCN(C)CCCN(C)C`: the outcome in assay [1], in assay [2] and in assay [3] was inactive.

As to `c1ccc2occc2c1`, the result in assay [1], in assay [2] and in assay [3] was inactive.

Consider `CC1=C(C)S(=O)(=O)CCS1(=O)=O`, for which the molecule was classed as inactive in assay [1]. Besides, the AC50 in assay [2] was 82.6 µM (active); in assay [3], 88.8 µM (active).

Turning to `O=C1CCCCC1`, the molecule was called inactive in assay [1], in assay [2] and in assay [3].

`NC(=Nc1ccccc1)Nc1ccccc1`: the AC50 in assay [1] was 0.00546 µM (active). Besides, the molecule was called inactive in assay [2] and in assay [3].

With `O=C1NC(=O)C(c2ccccc2)(c2ccccc2)N1`, the outcome in assay [1] was inactive. Also, the AC50 was 33.6 µM (active) in assay [2] and 28.7 µM (active) in assay [3].

Regarding `OCC(CO)n1cnc(-c2ccc(F)cc2)c1-c1ccnc(Oc2ccccc2)n1`, the result in assay [1] and in assay [2] was inactive. Further, the AC50 in assay [3] was 21.1 µM (active).

Regarding `CC(=O)[C@@]1(O)CC[C@H]2[C@@H]3CCC4=CC(=O)CC[C@]4(C)[C@H]3CC[C@@]21C`, the call in assay [1] and in assay [3] was inactive.

As to `O=C(O)c1[nH]n(-c2ccc(S(=O)(=O)O)cc2)c(=O)c1N=Nc1ccc(S(=O)(=O)O)cc1`, the molecule was classed as inactive in assay [1], in assay [2] and in assay [3].

As for `O=[Si]=O`, the molecule was classed as inactive in assay [1] and in assay [3].

Turning to `CC(=O)OCC(COC(C)=O)OC(C)=O`, the outcome in assay [1] and in assay [3] was inactive.

In the case of `N[C@@H](Cc1c[nH]c2ccccc12)C(=O)O`, the outcome in assay [1] and in assay [2] was inactive. In addition, the AC50 in assay [3] was 9.92 µM (active).

Take `CCCC(=O)O`: the molecule was classed as inactive in assay [1], in assay [2] and in assay [3].

Turning to `NC1CCCCC1`, the molecule was called inactive in assay [1], in assay [2] and in assay [3].

In the case of `S=c1[nH]c2ccccc2s1`, the molecule was classed as inactive in assay [4] and in assay [3].

For `CCCCC(CC)COC(=O)CCCCCCCC(=O)OCC(CC)CCCC` (configuration not stated), the molecule was classed as inactive in assay [1], in assay [2] and in assay [3].

As to `COC(=O)CCCC(=O)OC`, the result in assay [1] and in assay [3] was inactive.

Turning to `CC(COCC(C)OC(=O)c1ccccc1)OC(=O)c1ccccc1` (configuration not stated), the molecule was classed as inactive in assay [1] and in assay [3].
